Screens (PubChem BioAssay)
Compounds with a hit are over-represented: about 5.2% of the library has one in this group of screens.
Sfp PPTase inh – inhibitors of Bacillus subtilis Sfp phosphopantetheinyl transferase | Q9F4F7 | Biochemical Sfp PPTase activity, qHTS | Potency, µM, without a hit: largest response in the series, negative = inhibition, most hits filed as inhibitors | 310,000 compounds, 3.5% hits;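 note: the enzyme is Sfp with the accession as filed and its product quenches rhodamine fluorescence; potency is the fitted concentration of half-maximal effect; 0% = enzyme reaction without inhibitor and -100% = no enzyme wells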
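Sfp 15 nM + cpd, 15 min RT; start w/ rhodamine-CoA 5 uM, BHQ-2-YbbR 12.5 uM (final); 50 mM Hepes pH 7.6, 10 mM MgCl2, 0.01% NP-40, 0.01% BSA; read 525/598 nm at 0 and 30 min.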
Tau FP inhib – tau fibrillization inhibition (FP); AID 1468; K18 P301L tau heparin fibrillization, Alexa594 FP, 6 h; P10636; 280,000 compounds, 0.39% hits; Potency, µM (highest dose often 57.7 µM), without a hit: at the top dose activity, negative = inhibition, actives largely listed as inhibitors; note: potency is the fitted concentration of half-maximal effect; nearly all actives have a fitted effect of over 55% in size
Target sequence (P10636 561-689 P618L limits assumed): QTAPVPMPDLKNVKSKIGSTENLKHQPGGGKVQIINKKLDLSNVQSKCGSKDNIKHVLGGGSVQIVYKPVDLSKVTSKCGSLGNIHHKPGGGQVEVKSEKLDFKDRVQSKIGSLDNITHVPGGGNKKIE
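Read-out: fluorescence polarization of Alexa 594-labeled tau (0.24 uM), 555 nm excitation, 632 nm emission. Mixtures held 15 uM unlabeled K18 P301L, compound and 20 uM heparin, pH 7 acetate buffer, incubated 6 hr at 37 C.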
Tau fluor cs – counter-screen for tau fibril formation inhibitors | tau K18 P301L Alexa594 fluorescence, heparin fibrillization | Potency, µM (highest dose often 57.7 µM), for the others: top-dose activity change, negative = decrease | 280,000 compounds, 0.93% hits; note: potency is the fitted concentration of half-maximal effect; nearly all actives have a fitted effect of over 55% in size
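Human tau K18 P301L (15 uM unlabeled, 0.24 uM Alexa 594-labeled) in 100 mM sodium acetate pH 7 with 20 uM heparin, 6 hr at 37 C. ThT 30 uM added, 1 hr ambient; Alexa 594 FP and total fluorescence read at 555/632 nm.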
Tau ThT inhib – inhibitors of human tau fibril formation, thioflavin T binding. P10636. recombinant tau K18 P301L (four-repeat tau fragment), heparin-induced fibrillization, ThT fluorescence. Potency, µM (doses to about 57.4 µM), without a hit: top-dose activity, negative = inhibition, hits mostly inhibitors. 270,000 compounds, 2.1% hits. AID 1460; note: potency is the fitted concentration of half-maximal effect; nearly all actives have a fitted effect of over 55% in size
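In this qHTS, human K18 P301L tau is incubated with compound and heparin for 6 hr at 37 C, and Thioflavin T fluorescence then reports fibril load.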
FBPA coupling cs – counter-screen for Giardia aldolase inhibitors: coupling enzyme system; coupling enzyme system counterscreen, AmpLite Red fluorescence; activity change, negative = inhibition, % at 58.2 µM, hits read low; 290,000 compounds, 0.67% hits; in the data active = activity change below about -30%
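First, compound is pin-transferred into glyceraldehyde-3-phosphate coupling-enzyme reagent at 57.5 uM final and held 10 min at RT. Next, substrate, coupling system and AmpLite Red are added. After 20 min RT, fluorescence (525/598 nm) is read.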
Numbers without * were called inactive; ? = inconclusive; · = no result shown; [ ] = dose if it differs, or a comment. Unless noted, calls come from the whole dose curve; as a rule, active = well fitted curve in the direction sought with a large enough effect; inconclusive = small, poorly fitted or top-dose-only effect, or another doubt; inactive = no such curve, though single readings can be large; an effect the other way counts as inactive or inconclusive. Unless noted, % is set by controls: 0 for no effect and ±100 for the full control effect.

SMILES | Sfp PPTase inh | Tau FP inhib | Tau fluor cs | Tau ThT inhib | FBPA coupling cs
Cc1ccc(N2C(=O)c3ccccc3C2=O)cc1 | 10% | 0% | 2% | · | 2
CCCCN(C)CC(O)Cn1cc(/C=C/C(=O)c2ccc(C)cc2)c2ccccc21 (stereo not drawn) | ? | -4% | ? | 14µM* | 0
C#CCOCCOCCOCCNc1nc(N2CCN(C(=O)[C@H](Cc3ccc(O)cc3)n3cc([C@@H](N)C(C)CC)nn3)CC2)nc(N2CCN(C(=O)[C@H](Cc3cc4ccccc4[nH]3)n3cc([C@@H](N)CC(C)C)nn3)CC2)n1 (stereo partly drawn) | 50µM* | -10% | -5% | ? | 0
COCCN1Cc2cccc(C(=O)Nc3ccc(C)cc3C)c2C1=O | · | -3% | -15% | -8% | ·
CC1=CN2C(=N)/C(=C/c3ccc(Sc4ccc(Cl)cc4)o3)C(=O)N=C2S1 | 19% | -9% | ? | 13µM* | 0
CCOc1ccc(C(=O)CCC(=O)O)cc1 | 14% | 3% | 4% | -5% | 4
Cc1cc(C)n2nc(C(=O)NNC(=O)c3ccccc3)nc2n1 | 79µM* | -2% | 4% | 1% | 1
Cn1cc(Cl)c(C(=O)Nc2nc3ccccc3s2)n1 | 21% | 10% | -3% | -1% | 0
COC(=O)NC(CC(C)=O)c1ccco1 (stereo not drawn) | -5% | 5%[11.6 µM] | -14%[11.6 µM] | -13%[11.5 µM] | 1
CNC(=O)c1ccc2nc(Cc3ccccc3)oc2c1 | · | -2% | 14% | 12% | ·
O=C(/C=C/c1ccco1)Nc1ccc(N2CCCC2)cc1 | 1% | 9% | -21% | 2.2µM* | 1
Cc1ccc(N=Cc2cccc(O)c2O)c(C)c1 | 3.5µM* | 8.9µM* | ? | 3.2µM* | -28
COc1ccccc1/C=C/C=c1\sc2nc(=O)c(Cc3ccccc3)nn2c1=O | 56µM* | ? | ? | · | 6
COc1cc(NC(=O)C(CCSC)NS(=O)(=O)c2ccc3c(c2)oc(=O)n3C)cc(OC)c1 (stereo not drawn) | · | -12% | 1% | 3% | ·
CC1=C(C(=O)OCc2ccccc2)C(c2ccsc2)C(C#N)=C(N)O1 (stereo not drawn) | -8% | ? | -29% | -7% | 3
CCOC(=O)c1ccccc1NC(=O)N1CC(C)Oc2ccc(C)cc21 (stereo not drawn) | · | ? | 2.8µM*[quencher] | 1% | ·
CCOc1ccc(CNC(=O)C2CCN(C(=O)c3sccc3-n3cccc3)CC2)cc1 | · | 1% | -10% | -10% | ·
CN1C=CC=C/C1=C1\SC(=S)N(c2ccccc2)C1=O | 25µM* | 3% | -3% | ? | 0
Cc1[nH]c2ccccc2c1/C=N/Nc1ccccc1[N+](=O)[O-] | -7% | ? | 2µM*[quencher] | 1.8µM* | -8
O=C(Nc1cc(Sc2ccccn2)cc([N+](=O)[O-])c1)c1ccc(Cl)cc1 | 4% | -9% | 10µM*[quencher] | -14% | -2
CCN(c1ccccc1)S(=O)(=O)c1nnc(NC(=O)c2ccccc2OC)s1 | 5% | -6% | -14% | 3.2µM* | 2
COc1cccc(C2Nc3c(F)cc(Br)cc3C3C=CCC32)c1OC (stereo not drawn) | -12% | -8% | -28% | -17% | 0
O=C1N=c2ccccc2=C1c1c(O)n(-c2cccc(F)c2)[nH]c1=O | 11µM* | ? | -25% | 14µM* | -29
Cc1cccc(NC(=O)CCOc2ccccc2)c1C | 13% | · | · | · | -3
CCN1CCN(C(=S)c2ccc(SC)cc2)CC1 | 28µM* | -5% | -11% | -14% | 3
SMILES | Sfp PPTase inh | Tau FP inhib | Tau fluor cs | Tau ThT inhib | FBPA coupling cs
O=C1c2cccc3cccc(c23)C(=O)N1c1cccnc1 | ? | 13µM* | ? | -7% | 6
Cc1cc(SCC(=O)c2ccc(O)c(O)c2)n2nc(C)c(-c3ccccc3)c2n1 | 0% | -4% | 11µM*[quencher] | ? | -2
CC(C)=NNc1nc(-c2ccccc2)c(C)s1 | 56µM* | 8% | ? | ? | -2
COc1cccc(Cn2c(=O)c(-c3ccccc3)nc3cnc(N(C)C)nc32)c1 | ? | · | · | · | -15
Cc1c(NC(=O)Nc2c(Cl)cccc2Cl)c(=O)n(-c2ccccc2)n1C | 10% | -4% | -11% | -7% | 4
CCCCC(CC)Cn1c(O)c(/C=C2\C=NN=C2c2ccccc2)sc1=S (stereo not drawn) | 15% | 18µM* | 0% | 1% | -2
O=c1cc(-c2ccccc2)nc2cc(-c3ccco3)[nH]n12 | 25µM* | 0% | -14% | ? | 0
c1ccc2c(c1)CN1CCCC1=N2 | 6% | -5% | -4% | 2% | 3
NCCCC[C@H](NC(=O)[C@@H](Cc1ccccc1)NC(=O)[C@H](Cc1c[nH]c2ccccc12)NC(=O)[C@@H](CCCCN)NC(=O)[C@@H](Cc1c[nH]c2ccccc12)NC(=O)[C@@H](N)Cc1cnc[nH]1)C(N)=O | 6% | · | · | · | 3
CCCc1ccc(C2=Nn3c(nnc3C(C)C)SC2)cc1 | 22µM* | · | · | · | 1
C=C1C(n2cnc3c(=O)[nH]c(N)nc32)C[C@H](O)[C@H]1CO (stereo partly drawn) | 19% | · | · | · | ·
O=c1[nH]cnc2nc[nH]c12 | 79µM* | -1% | 4% | 8% | 1
Nc1nnnn1CC(=O)N/N=C/c1cccs1 | 8% | 2% | -1% | -6% | 0
O=C(O)c1ccc(N2C(=O)/C(=C/c3ccc(-c4ccc([N+](=O)[O-])cc4)o3)C=C2c2ccccc2)cc1 | 50µM* | ? | ? | 4.5µM* | 5
CCc1cc2c3c(c1)C(C)CC(C)(C)N3C(=O)/C2=C1\SC(=O)NC1=O (stereo not drawn) | 6% | 3% | ? | 14µM* | 1
CCc1nn(C)c(-c2n[nH]c(=S)n2N)c1Cl | 45µM* | -4% | -1% | -3% | 0
Brc1ccc(C2=CSC3=NCCN23)cc1 | 11% | 0% | -7% | -15% | 0
CC1Sc2ccc(C(=O)O)cc2NC1=O (stereo not drawn) | 3% | 9% | 7% | 11% | -3
Cc1ccc(-c2nc(Nc3ccc(O)cc3)c3ccccc3n2)cc1 | 10% | · | · | · | 0
